# Screening data from PubChem.
# D1 antagonist – antagonists of human D1 dopamine receptor | P21728 | HEK293 TREx D1 cells, calcium flux, dopamine EC80; active compounds read low | activity change, negative = inhibition, % at 10 µM | 3.2% of 360,000 active; in the data active means activity change below about -30%
# Target sequence (P21728 whole entry, looked up): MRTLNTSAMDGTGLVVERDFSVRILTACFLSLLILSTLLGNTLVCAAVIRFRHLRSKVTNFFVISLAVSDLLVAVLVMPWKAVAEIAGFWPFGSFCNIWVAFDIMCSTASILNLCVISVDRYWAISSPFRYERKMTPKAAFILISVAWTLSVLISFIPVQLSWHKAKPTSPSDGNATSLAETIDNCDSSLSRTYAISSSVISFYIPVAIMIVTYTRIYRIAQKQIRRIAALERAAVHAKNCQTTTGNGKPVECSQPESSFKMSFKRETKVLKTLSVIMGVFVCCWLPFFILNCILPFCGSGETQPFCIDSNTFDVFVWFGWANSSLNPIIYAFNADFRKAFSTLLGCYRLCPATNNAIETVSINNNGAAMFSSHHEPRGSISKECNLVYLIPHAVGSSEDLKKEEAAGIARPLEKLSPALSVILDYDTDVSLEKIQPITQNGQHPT
#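 Inducible Hek293 Trex D1 cells (tetracycline, overnight, 30 C). Calcium dye 30–90 min RT. Antagonist mode: EC80 dopamine added after 180 s compound read.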
# ERG Ets-DNA blk – blocks human ERG Ets domain binding to DNA; Potency, µM (doses to about 76.9 µM), most hits filed as inhibitors; 0.028% of 370,000 active; P11308; fluorescence polarization, His-ERG Ets domain / labelled DNA; active means well fitted inhibition curve with a large enough effect in the polarisation, with a control signal flat; inconclusive means small, poorly fitted or top-dose-only effect, or effect the other way, or a change in a side signal; inactive means no such curve, though single readings can be large or run the other way; the % refers to the polarisation;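 further: polarization taken with two DNA probes labelled with fluorescein and Texas red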
#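 His-tagged ERG Ets domain (1 uM in the protein solution; 300mM KCl, 50mM Tris-HCl, 1mM EDTA, 1mM DTT, pH 7.5) received compound, then a probe mix of 5 nM fluorescein-DNA and 100nM Texas-615-DNA. Fluorescence polarization was read for both dyes.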
# DRD3 antagonist – antagonists of human D3 dopamine receptor | D3R cells, DiscoveRx beta-arrestin luminescence, antagonist mode; active compounds read low | 2.5% of 360,000 active | P35462 | AID 652054 | max response, negative = inhibition, %; in the data active means max response below about -50%; inconclusive means no clear call, values can overlap the other calls
#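 Cells plated overnight at 1500 cells/well, then exposed to library compounds with dopamine controls for 90 minutes at 37 degrees C. DiscoveRx reagent added for 30–60 minutes at room temperature; luminescence read, quantitative HTS format.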
# D1 agonist – agonists of human D1 dopamine receptor. 1% of 360,000 active. AID 504660. activation, % at 2 µM. P21728. HEK293 T-REx D1 cells, calcium flux, agonist mode; in the data active means activation above about 30%
#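 Agonism was scored from calcium flux recorded over 180 s (1 read/s) after pintool compound addition, following a 10-cycle baseline. Cells were inducible force-coupled HEK293 TREx D1, plated overnight at 30 C and loaded with no-wash calcium dye.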
# D3 ag – activates the human D3 dopamine receptor; P35462; 0.58% of 410,000 active; D3R DiscoveRx beta-arrestin cells, luminescence, 90 min; max activation, %; in the data active means max activation above about 30%
#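 Agonist-mode cell screen: cells plated at 1500/well and incubated overnight at 37 °C, then exposed to library compounds for 90 min at 37 °C. Detection reagent was added for 30–60 min at room temperature, and luminescence was read.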
# D1 PAM – human D1 dopamine receptor positive modulation; P21728; AID 504651; 0.036% of 360,000 active; potentiation, % at 10 µM; HEK293 TREx D1 cells, calcium flux, dopamine EC20 potentiation; in the data active means potentiation above about 30%
# A number is an active result; 0 = inactive; ? = inconclusive; - = no result shown. This is a sample that favours compounds with a hit; in the whole collection about 6.1% have one here.
SMILES,D1 antagonist,ERG Ets-DNA blk,DRD3 antagonist,D1 agonist,D3 ag,D1 PAM
CC(OC(=O)c1ccc2c(=O)n3c(nc2c1)CCCCC3)C(=O)Nc1ccc(F)cc1Cl (stereo unspecified),-37.0,0,0,0,0,0
CSc1ccccc1OCc1cc(C(=O)N2CCc3c(Cl)cccc3C2)no1,0,0,0,0,32,0
COc1ccc(S(=O)(=O)Nc2cccc3c2O[C@H](CN(C)C(=O)NC(C)C)[C@@H](C)CN([C@H](C)CO)C3=O)cc1,-,0,0,-,0,-
N#CCSc1nnc(-c2ccc(S(=O)(=O)N3CCOCC3)cc2)n1CC1CCCO1 (stereo unspecified),0,0,0,0,0,0
N=c1c(C(=O)NCc2ccco2)cc2c(=O)n3ccccc3nc2n1C1CCCC1,0,0,0,0,0,0
Cc1c(-c2cccc(NC(=O)c3ccco3)c2)nc2ncccn12,0,0,0,0,0,0
COc1ccccc1-n1c(SCC(=O)NCC2CCCO2)nc2c([nH]c3ccccc32)c1=O (stereo unspecified),0,0,-57,0,0,0
CC(=O)N1CCCC(C)(C(=O)Nc2ccc3nc(C)ccc3c2)C1 (stereo unspecified),-,-,-52,-,0,-
CC(C)c1ccc(N=C2NN=C(c3cccs3)CS2)cc1,0,0,0,0,0,0
COc1ccc(-c2nnn(CC(=O)N(CCCN3CCOCC3)C(C(=O)NC3CCCC3)c3ccco3)n2)cc1 (stereo unspecified),-31.8,0,0,0,0,0
Cc1cccc(NC(=S)N(CCCN2CCCC2)Cc2cccn2Cc2ccc(Cl)cc2)c1,0,0,0,0,0,0
Cc1cccc(N2CCN(C(=O)c3cccc(N4C(=O)C5C6C=CC(C6)C5C4=O)c3)CC2C)c1 (stereo unspecified),-35,0,0,0,0,0
Cc1c(-n2c(SCC(=O)NC(C)C(C)C)nc3ccccc3c2=O)c(=O)n(-c2ccccc2)n1C (stereo unspecified),0,0,0,0,0,0
O=C(Cc1ccsc1)Nc1ccc(Cl)cc1Cl,0,0,0,0,0,0
CCn1c(N2CCN(C(=S)NC)CC2)nc2ccccc21,-32,-,0,0,0,0
O=C(CSc1nc2ccccc2n1S(=O)(=O)c1ccccc1)N1CCCC1,0,-,0,0,0,0
CCn1c(COc2ccc(OC)cc2)nc2ccccc21,0,0,0,0,0,0
O=C(c1ccc(Br)cc1)C(CN1CCOCC1)c1ccccc1 (stereo unspecified),0,0,-88,0,0,0
COc1ccc(CCNc2ccncn2)cc1,0,0,0,0,0,0
COc1ccccc1OCc1ccc(C(=O)Nc2ccc(Cl)cn2)o1,-36,0,0,0,0,0
Cc1c(NC(=O)COC(=O)C2(c3ccccc3F)CCCC2)c(=O)n(-c2ccccc2)n1C,0,0,0,0,0,0
CC1CN(c2ccc([N+](=O)[O-])c(NCCOc3ccccc3)c2)CCN1 (stereo unspecified),0,0,?,32,0,0
Cc1ccccc1NC(=O)c1oc2c(c1C)-c1nn(Cc3cccc(Cl)c3)cc1CC2,0,0,-,0,0,0
CCOC(=O)c1ccc(NC(=S)N2CCCC(C)C2)cc1 (stereo unspecified),-,0,0,0,0,0
Cc1ccccc1-n1nnnc1SCC(C)C,0,0,0,0,0,0
SMILES,D1 antagonist,ERG Ets-DNA blk,DRD3 antagonist,D1 agonist,D3 ag,D1 PAM
Cc1ccccc1NC(=O)Cn1c(CCC(=O)O)ccc1-c1cccs1,-42,0,0,0,0,0
CSC1=NSC2=NC(=O)/C(=C/c3coc4ccc(O)cc4c3=O)C(=N)N12,0,0,0,168,0,0
O=C(c1ccccc1)N1CCCC(c2nc3c(nnn3Cc3ccccc3)c(=O)[nH]2)C1 (stereo unspecified),0,0,?,0,0,0
CC(=O)N=C1C=CC(=CN(O)C(C)(C)Cc2ccccc2)C=C1,0,0,-53.8,0,0,0
COC(=O)N[C@@H]1C[C@H]2[C@@H]3CC[C@H]4C[C@@H](OC)CC[C@]4(C)[C@H]3CC[C@@]12C,0,0,0,0,0,0
COc1cc(NC(=O)CC[C@H]2O[C@@H](n3cnc4c(NC(=O)c5ccccc5)ncnc43)[C@H](O)[C@@H]2O)cc(OC)c1OC,-,-,-52,-,0,-
Cc1cc(C)cc(N2CC(c3nc4ccccc4n3C)CC2=O)c1 (stereo unspecified),0,0,-54,0,0,0
CCN(CC)S(=O)(=O)c1ccc(S(=O)(=O)N(Cc2ccccn2)Cc2ccco2)cc1,-56,-,0,31,0,0
CCOC(=O)c1c(N)sc2c(O)c(Br)ccc12,0,0,0,0,0,0
